From PubChem BioAssay AID2546 (National Center for Advancing Translational Sciences (NCATS), 2010)
About 11,000 (3.5%) of roughly 310,000 compounds were called active. Not shown: some 8% with an inconclusive outcome. This is one part of a sample in which actives are shown more often than they occur. Values without a mark were called inactive. Calls come from the whole dose curve; as a rule, active = well fitted inhibition curve with a large enough effect; inconclusive = small, poorly fitted or top-dose-only effect, or effect the other way; inactive = flat fitted curve, though single readings scatter.

assay: VP16 counterscreen qHTS for inhibitors of ROR gamma transcriptional activity; details: Drosophila S2 Gal4-VP16 UAS-luciferase, luminescence, 20 h; series mostly up to 53.6 µM; activity, negative = inhibition: at the top concentration;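 note: Gal4-VP16 expression switched on by copper sulfate through the metallothionein promoter; nearly all actives have a fitted effect of over 50% in size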
% is set by controls: 0 for no effect and ±100 for the full control effect; potency is the fitted concentration of half-maximal effect.

SMILES | activity, negative = inhibition [%] | Potency
COc1cccc(/C=N/NC(=O)c2cccc([N+](=O)[O-])c2)c1OS(=O)(=O)c1ccc(C)cc1 | -1.03 | –
Cc1ccnc(N2C(=O)c3ccccc3C2Nc2ccc3c(c2)OCCO3)c1 (stereo not drawn) | 16 | –
COc1cccc(OC)c1C(=O)Nc1c(C(=O)N2CCN(c3ccccn3)CC2)oc2ccccc12 | -3.08 | –
c1csc(-c2nc(-c3ccncc3)no2)c1 | -4.55 | –
COc1cccc(Cn2c(=O)cnc3cncnc32)c1 | 5.12 | –
C/C(=N\Nc1nc2ccccc2[nH]1)c1cccs1 | – | 6.31 µM (active)
O=c1c2ccccc2nc2n1C(CSc1ccc(F)cc1)CN2 (stereo not drawn) | -0.667 | –
COc1ccc(C2CC(c3ccccc3)Nc3ncnn32)cc1 (stereo not drawn) | 4.97 | –
CC(C)(C)C1CCC(=NNC(=O)c2cc(-c3ccccc3)n[nH]2)CC1 (stereo not drawn) | – | 20 µM (active)
Cc1c(Cl)cccc1NC(=O)NCCCN1CCCC1=O | -0.757 | –
CCOCCCN(C)C1CCN(C(=O)c2oc3ccccc3c2NC(=O)COc2cccc(C)c2)CC1 | -2.07 | –
COc1ccc(C(=O)NNC(=S)NC(=O)c2ccccc2[N+](=O)[O-])cc1 | -2.15 | –
COc1ccc(-c2cc(=O)oc3cc(OCC(=O)N(C)C4CCS(=O)(=O)C4)ccc23)cc1 (stereo not drawn) | -13 | –
CN(CCO)c1ccc(/C=N/Nc2nncc3ccccc23)cc1 | – | 11.2 µM (active)
O=C(COc1ccc(Cl)cc1)Nc1ccc2c(c1)OCO2 | -6.13 | –
COc1cc(/C=N/NC(=O)c2ccccc2)ccc1OS(=O)(=O)c1ccccc1 | -8.47 | –
CC1(C)NC(=O)N(CC(=O)Nc2cc(C(F)(F)F)cc(C(F)(F)F)c2)C1=O | -11.9 | –
CCOC(=O)C(C)n1cnc2c(nnn2-c2cccc(OC)c2)c1=O (stereo not drawn) | 25.9 | –
COc1ccc(CCNC(=O)CS(=O)(=O)Cc2nc(-c3ccc(C)cc3)oc2C)cc1OC | 0.714 | –
COC(=O)c1cccc(C(=O)N2CCC(CCC(=O)NCc3ccc(F)cc3)CC2)c1 | -1.98 | –
Cc1ccccc1NC(=S)NC(=O)Cc1ccc(Cl)cc1 | – | 7.08 µM (active)
Nc1nonc1-n1nnc(C(=O)N/N=C/c2c[nH]c3ccccc23)c1-c1ccccc1 | 2.56 | –
COc1ccc(NC(=O)N2CCC(Cc3ccccc3)CC2)cc1 | 4.74 | –

SMILES | activity, negative = inhibition [%] | Potency
O=C(/C=C/c1ccccc1[N+](=O)[O-])NCC1CCCO1 (stereo not drawn) | 3.92 | –
COc1ccc(C(=O)Nc2ccc(N3CCC(C)CC3)cc2)cc1Br | -5.47 | –
CN(c1ccccc1)S(=O)(=O)c1cc(C(=O)OCC(=O)N2CCN(C(=O)c3ccco3)CC2)ccc1Cl | 7.37 | –
CCC1Oc2ccccc2N(CC(=O)NCCCN2CCN(CC)CC2)C1=O (stereo not drawn) | 6.78 | –
O=C(CSc1nnc(-c2ccccc2O)o1)NC1CCCCC1 | -6.98 | –
CCN(CC)CCOc1ccc2c(c1)C(=NNC(=O)c1ccccn1)c1cc(OCCN(CC)CC)ccc1-2 | – | 10 µM (active)
C/[N+]([O-])=C\c1ccc([N+](=O)[O-])o1 | 2.41 | –
COc1ccc(C(=O)NCCn2nc(C)cc2C)cc1OC1CCN(C(C)=O)CC1 | 2.18 | –
CCCOc1ccc(Cc2c(Cl)nc(SC)nc2NC)cc1 | – | 7.08 µM (active)
COc1ccc(OCC(=O)Nc2ccc(N3CCC(C)CC3)cc2)cc1 | -2.59 | –
O=C(Nc1nc2c(F)cc(F)cc2s1)C1COc2ccccc2O1 (stereo not drawn) | 4.29 | –
Cn1c(=O)c2c(nc(NCCc3ccccc3)n2Cc2ccccc2)n(C)c1=O | – | 6.31 µM (active)
CCC1(C)Cc2c(sc3nc(SC)[nH]c(=O)c23)CO1 (stereo not drawn) | -14 | –
CN(C)c1ccc(/C=C2\NC(=S)N(Cc3ccccc3)C2=O)cc1 | – | 11.2 µM (active)
O=C(CCC1CCCN(C(=O)c2ccc(F)c(F)c2)C1)N1CCN(c2ccccn2)CC1 (stereo not drawn) | 0.946 | –
CCOc1ccc(C(=O)NC(=S)Nc2ccc(NC(=O)C(C)C)cc2)cc1[N+](=O)[O-] | 2.81 | –
CCCCCCC(O)(CCN1CCCCC1)c1ccccc1 (stereo not drawn) | -16.4 | –
O=C(c1cnn(-c2ccc(Cl)cc2)c1)c1ccccc1O | -29.8 | –
COCn1c(COc2ccccc2)nc2ccccc21 | 25.9 | –
COc1cc(NS(=O)(=O)c2ccc(NC(C)=O)cc2)cc(OC)c1 | – | 20 µM (active)
Cc1cccc(OC(C)C(=O)N2CCc3ccccc3C2)c1 (stereo not drawn) | -5.71 | –
COc1ccccc1C1C2=C(COC2=O)Nc2cc3c(cc21)OCO3 (stereo not drawn) | 2.3 | –
Cc1cc(C(=O)NCCc2ccc(Cl)cc2)c(C)o1 | -6.63 | –

SMILES | activity, negative = inhibition [%] | Potency
CCOC(=O)c1c(S(=O)(=O)Nc2ccc(CN3CCC(C)CC3)cc2)c(C)n(C)c1C | -1.56 | –
Cc1cccc(S(=O)(=O)CC(=O)Nc2nc(-c3ccccc3)cs2)c1 | 0.641 | –
COCCN(CCOC)C(=S)Nc1ccccc1Cl | -1.05 | –
Cc1ccn(CCC(=O)N2c3ccccc3CC2C)n1 (stereo not drawn) | 1.99 | –
Cn1c(NC(=O)c2ccccc2)nc2ccccc21 | – | 1.26 µM (active)
CC(=O)N/C(=N/c1nc(C)cc(C)n1)Nc1ccc(F)cc1F | 5.33 | –
COc1ccc(C(CNC(=O)COc2ccccc2OC)N2CCCCC2)cc1 (stereo not drawn) | -0.743 | –
Cc1cccn2cc(-c3cccc(S(=O)(=O)N4CCCCC4)c3)nc12 | -7.96 | –
CCCn1c(CCNc2nc(-c3ccc(OC)cc3)cs2)nc2ccccc21 | -4.87 | –
Cc1c(Cl)c([N+](=O)[O-])nn1Cc1ccc(C(=O)N/N=C\c2cc(Cl)ccc2O)o1 | – | 11.2 µM (active)
CC(C)c1ccc(S(=O)(=O)N2CCN(C(=O)c3ccc(N4CCCC4)c([N+](=O)[O-])c3)CC2)cc1 | 4.28 | –
Cc1cccc(NC(=O)C(C)SCc2ccccc2)c1 (stereo not drawn) | -3.55 | –
CC(C)c1ccc(N2CCN(C(=O)c3ccccc3NC(=O)/C=C(\C(=O)O)c3ccccc3)CC2)cc1 | – | 1.12 µM (active)
CC(NC(=S)Nc1ccc(S(N)(=O)=O)cc1)c1ccc2c(c1)OCO2 (stereo not drawn) | -0.45 | –
COc1cc(C(=O)NC2CCN(Cc3ccccc3)CC2)cc(Cl)c1OC(C)C | -9.67 | –
C/C(=N\NC(=O)c1nc(C)cc(C)n1)c1ccccc1 | -5.35 | –
C#CCOc1ccc(/C=C2/C(=O)ON=C2C)cc1OCC | -17.6 | –
CSCCC(NS(=O)(=O)c1ccc(C)cc1)C(=O)NCCc1c[nH]c2ccccc12 (stereo not drawn) | 8.21 | –
CC(C)[C@H](NC(=O)N1CCn2c1nc1ccccc12)C(=O)NCc1ccc2c(c1)OCO2 | 2.6 | –
Cc1ccc(NC(=O)C2CCN(S(=O)(=O)c3ccc4c(c3)NC(=O)CO4)CC2)cc1C | -5.61 | –
O=C(C[n+]1cc(Br)cc2ccccc21)c1ccc(F)cc1 | 16.3 | –
COc1ccc(CCn2c(=N)c(C(=O)NCc3ccco3)cc3c(=O)n4cccc(C)c4nc32)cc1 | 5.42 | –
